We go through 13 molecules from PubChem BioAssay (NCI).

This is part of a sample that, as a whole, favours compounds with a hit. Of some 83,000 tested, about 20% had one in any assay.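 Values shown are percent growth following 48 h exposure of cells in 96-well plates to a single concentration of compound; below 10 was considered active.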 Values without a mark were called inactive. Activity calls are given as the source filed them.

Common to all, as to test: NCI-60 one-dose screen, 48 h (100 = growth as untreated, 0 = no growth, -100 = all killed)
What all share (conditions): 10 µM unless noted

The test system of assay [1] is RPMI-8226 leukemia.
For assay [2], the system named is OVCAR-8 ovarian.
For assay [3], the system named is OVCAR-5 ovarian.
Assay [4] deals with OVCAR-4 ovarian.
In assay [5] the test system is SK-OV-3 ovarian.
Assay [6] concerns OVCAR-3 ovarian.
The test system of assay [7] is HS 578T breast.
Assay [8] has as its system NCI/ADR-RES ovarian.
Assay [9] has as its system T-47D breast.
Assay [10] has as its system IGROV1 ovarian.

With `O=C(Cc1ccccc1)NC(c1ccc(Cl)cc1)c1c(O)ccc2ccccc12` (centres undefined), the growth in [1] was -20.8% (active); in [2], 5.43% (active); in [3], 45.7%; in [4], 21.7%; in [5] it was 36.1%; in assay [6] it was -22.9% (active). Further, the growth in assay [7] was 54.1%; in assay [8], 9.15% (active); in assay [9], 10.8%.
Regarding `O=C1/C=C/[C@@H](O)[C@@H]2C[C@@H](O)C[C@H]2/C=C/CCCCO1`, the growth in [1] is -39.2% (active); in assay [2], 12.5%; in assay [3], 36.6%; in assay [4] it was 20.9%; in assay [5], 13%; in [6], -31.3% (active). Besides, the results for the growth in [7], in assay [8] and in assay [9] were 23.3%, 9.26% (active) and -11.1% (active), respectively.
As for `O=C(NC1CCN(Cc2ccccc2)CC1)c1cc(C(=O)NC2CCN(Cc3ccccc3)CC2)cc(C(=O)NC2CCN(Cc3ccccc3)CC2)c1`, the growth was 56.4% in assay [1]; 91.9% in assay [2]; 112% in [3]; 60.5% in [4]; 79.8% in [5]; -33.7% (active) in [10]. The growth in [6] was 87%; in assay [7], 79.6%; in assay [8], 82.1%; in assay [9], 72.5%.
Consider `Cc1nn(-c2nc3ccccc3[nH]2)c2c1C(c1ccc(OCC(N)=O)cc1)CC(=O)N2` (centres undefined), for which the growth in assay [1] was 126%; in [2], 107%; in [3] it was 102%; in [4], 108%; in [5], 106%; in assay [10], 109%. The growth in assay [6] is 111%; in [7] it was 95%; in assay [8], 109%; in [9], 90.8%.
Turning to `O=C1c2ccc3c4c(ccc(c24)C(=O)N1CCCCO)C(=O)N(CCCCO)C3=O`, the growth in assay [1] is 16.8%; in assay [2], 75.4%; in assay [3], 106%; in assay [4] it was 42.4%; in [5], 85.1%; in assay [10], 86.2%. In addition, the growth is 32.9% in [6], 78.2% in assay [7], 82.2% in assay [8] and 87.3% in assay [9].
Take `N#C/C(=C\c1c(-c2ccccc2)[nH]c2ccccc12)C(=O)c1ccccc1`: the growth is -0.917% (active) in assay [1]; 46.9% in assay [2]; 70.5% in assay [3]; 68.9% in assay [4]; 57.4% in assay [5]; -7.05% (active) in [6]. The growth in [7] is 16%; in assay [8], 6.15% (active); in assay [9], 39%.
On to `COc1cc(C(=O)O/N=C(\N)Cc2cccc3ccccc23)cc(OC)c1OC`, for which the growth in assay [1] was -36.4% (active); in assay [2] it was 1.62% (active); in assay [3], 48%; in assay [4] it was 66.8%; in [5] it was 69.2%; in assay [10] it was 46.9%. Besides, the growth was 6.38% (active) in [6], 26% in assay [7], 59.8% in assay [8] and -73.1% (active) in [9].
Consider `CC(=O)O[C@@H]1/C=C/C(=O)N[C@@H](C)CCC/C=C/[C@@H]2CCC[C@H]21`, for which the growth in [1] was 87.5%; in [2], 99.4%; in assay [3], 87.8%; in assay [4] it was 109%; in assay [5] it was 103%; in assay [6], 106%. Moreover, the growth was 133% in assay [7], 101% in assay [8] and 98.6% in assay [9].
`O=C1c2cc(Cl)ccc2Oc2cc([N+](=O)[O-])ccc2N1c1ccc(F)cc1F`: the growth is 87.6% in assay [1]; 86.8% in [2]; 100% in assay [3]; 79.4% in assay [4]; 111% in [5]; 75.9% in assay [10]. Also, the growth was 106% in [6], 87.2% in assay [7], 97.7% in [8] and 72% in [9].
For `C#CCn1cc(C=C2C(=O)NC(=O)NC2=O)c2cc(Cl)ccc21`, the growth was 70.3% in [1]; 87.5% in assay [2]; 74.3% in assay [3]; 75.9% in [4]; 112% in [5]; 82.8% in [10]. Besides, the growth was 88.5% in assay [6], 84% in assay [7], 99.8% in assay [8] and 60.8% in [9].
Turning to `COc1ccc(C2NCCc3c2[nH]c2ccccc32)cc1CN1CCN(c2ccc(F)cc2)CC1` (centres undefined), the growth was -10% (active) in assay [1]; 24.6% in [2]; 64.8% in [3]; 65.3% in [4]; 88.8% in assay [5]; 66.8% in [6]. Besides, the growth in assay [7] is 92.2%; in [8], 54.7%.
In the case of `COc1cc(C2C(C#N)=C(N)OC3=C2C(=O)c2ccccc2C3=O)cc(OC)c1O` (centres undefined), the growth in [1] is 17.1%; in [2], 33.7%; in [3] it was 65.5%; in [4], 81.9%; in [5] it was 48.2%; in assay [10], 62.1%. The growth in assay [6] is 1.44% (active); in [7] it was 6.8% (active); in assay [8] it was 66.5%; in assay [9], 88.4%.
Turning to `CCOC(=O)c1cc2c(n1Cc1cc(OC)cc(OC)c1)-c1oncc1CCC2`, the growth in assay [1] was 20.2%; in [2], 19.5%; in assay [3], 58.9%; in assay [4], 37.7%; in assay [5] it was -0.349% (active); in assay [10], -38.4% (active). Further, the growth in [6] was -35.7% (active); in assay [7], 21.5%; in assay [8], 6.97% (active); in assay [9], 66.8%.
